The text below walks through data of PubChem BioAssay (NCATS).

Records with an inconclusive call do not appear. Entries that show only a call come without a potency. The source made the active and inactive calls. Calls follow the shape of the dose curve; as a rule, active = well fitted inhibition curve with a large enough effect; inconclusive = small, poorly fitted or top-dose-only effect; inactive = flat fitted curve, though single readings scatter.
Potency is read from the fitted curve at half-maximal effect.

One experiment concerns HB3. The experiment is described as follows: qHTS profiling for inhibitors of Plasmodium falciparum proliferation (AID 504749). Also: nearly all actives have a fitted effect of over 60% in size. The conditions noted are these: P. falciparum in erythrocytes, SYBR Green DNA, 72 h; series mostly up to 12.8 µM. An outline of the steps:
(§1)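 SYBR Green fluorescence of parasite DNA, read after lysis and overnight dark incubation, measured growth over 72 h in erythrocyte culture at 0.3% parasitemia and 2.5% hematocrit. Data normalised to DMSO and 0.29 uM artemisinin, with plate-drift correction.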
Background: qHTS replaces the single test concentration by a dilution series.
With `COc1cc(N[C@@H](C)CCCN)c2ncccc2c1`, the Potency was 2240 nM (active). Consider `C=Cc1c(C)c2cc3nc(cc4[nH]c(cc5nc(cc1[nH]2)C(C)=C5CCC(=O)O)c(CCC(=O)OC)c4C)[C@@]1(C)C3=CC=C(C(=O)OC)[C@H]1C(=O)OC` (tested in a mixture with another compound), for which the Potency is 4470 nM (active). On the same count and under the same terms, the result for `O=C(OC[C@@H](O)CO)c1ccccc1Nc1ccnc2cc(Cl)ccc12` reads “inactive”; that for `CO[C@]1(NC(=O)[C@H](C(=O)O)c2ccc(O)cc2)C(=O)N2C(C(=O)O)=C(CSc3nnnn3C)CO[C@H]21`, “inactive”; that for `COc1ccc2c(c1)N(C[C@@H](C)CN(C)C)c1ccccc1S2`, “inactive”.

For `CCC(=O)[C@@]1(C)[C@H](C)C[C@@H]2[C@@H]3CCC4=CC(=O)C=C[C@@]4(C)[C@H]3[C@H](O)C[C@]21C`, the Potency entry was “inactive”. Same read-out and setting: in the case of `CCN(CC)[C@@H](C)CN1c2ccccc2Sc2ccccc21` it was “inactive”; in that of `CC=C(/C(=C/C)c1ccc(O)cc1)c1ccc(O)cc1`, “inactive”; in that of `CC1(C)S[C@@H]2[C@H](NC(=O)[C@@H](N)c3ccccc3)C(=O)N2[C@H]1C(=O)O[C@H]1OC(=O)c2ccccc21`, “inactive”.

A further experiment deals with ICS. The experiment is described as above. The note with it: P. falciparum in erythrocytes, SYBR Green DNA, 72 h; series mostly up to 12.8 µM. In short, it runs like this: as §1
For `COc1cc(N[C@@H](C)CCCN)c2ncccc2c1`, the Potency is 708 nM (active).

For the compound `C=Cc1c(C)c2cc3nc(cc4[nH]c(cc5nc(cc1[nH]2)C(C)=C5CCC(=O)O)c(CCC(=O)OC)c4C)[C@@]1(C)C3=CC=C(C(=O)OC)[C@H]1C(=O)OC` (tested in a mixture with another compound), the Potency was 501 nM (active). Same read-out and setting: in the case of `CO[C@]1(NC(=O)[C@H](C(=O)O)c2ccc(O)cc2)C(=O)N2C(C(=O)O)=C(CSc3nnnn3C)CO[C@H]21` it was “inactive”; in that of `CCC(=O)[C@@]1(C)[C@H](C)C[C@@H]2[C@@H]3CCC4=CC(=O)C=C[C@@]4(C)[C@H]3[C@H](O)C[C@]21C`, 3550 nM (active). Consider `COC(=O)[C@@H]1[C@@H]2C[C@H]3c4[nH]c5cc(OC)ccc5c4CCN3C[C@@H]2C[C@H](OC(=O)/C=C\c2cc(OC)c(OC)c(OC)c2)[C@H]1OC`, for which the Potency is 4470 nM (active). Same read-out and setting: the result for `CC=C(/C(=C/C)c1ccc(O)cc1)c1ccc(O)cc1` reads “inactive”; that for `CC1(C)S[C@@H]2[C@H](NC(=O)[C@@H](N)c3ccccc3)C(=O)N2[C@H]1C(=O)O[C@H]1OC(=O)c2ccccc21`, “inactive”.
